# Results reported in the supplement of paper PMC4466140.
# B1: unnamed (peptide)
# chain: EEEEEHPPLPARRKS
# B2: unnamed (peptide)
# chain: EREKALPPIPFTTTL
# Biological target: AgAbp1
# Test: SPOT peptide array binding signal intensity (averaged, normalized) (arbitrary units (background-subtracted, floor 0; scale differs between SH3 domains)); higher = stronger binding of the SH3 domain to the peptide
# In short: (§1)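 Four yeast species supplied the SH3 domains, which were expressed as GST fusions in E. coli BL21(DE3) and purified on glutathione Sepharose. Incubation with cellulose membranes carrying synthetic 15-mer peptides, cysteines exchanged for serines, ran overnight at 4°C at 10 μg/ml in TBS-based blocking buffer. Binding signal is reported as normalized, background-subtracted spot intensity averaged over replicates, in arbitrary units not shared between domains.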
row,Binder,SPOT peptide array binding signal intensity
1,B1,≤ 0
2,B2,≤ 0

# Biological target: AgBbc1
# Test: as above
# In short: as §1
row,Binder,SPOT peptide array binding signal intensity
1,B1,23.2
2,B2,≤ 0

# Biological target: AgBem1-D1
# Test: as above
# In short: as §1
row,Binder,SPOT peptide array binding signal intensity
1,B1,≤ 0
2,B2,71

# Biological target: AgBzz1-D1
# Test: as above
# In short: as §1
row,Binder,SPOT peptide array binding signal intensity
1,B1,9
2,B2,13

# Biological target: AgBzz1-D2
# Test: as above
# In short: as §1
row,Binder,SPOT peptide array binding signal intensity
1,B1,27.5
2,B2,≤ 0

# Biological target: AgCyk3
# Test: as above
# In short: as §1
row,Binder,SPOT peptide array binding signal intensity
1,B1,≤ 0
2,B2,2

# Biological target: AgFus1
# Test: as above
# In short: as §1
row,Binder,SPOT peptide array binding signal intensity
1,B1,≤ 0
2,B2,5

# Biological target: AgHof1
# Test: as above
# In short: as §1
row,Binder,SPOT peptide array binding signal intensity
1,B1,3
2,B2,132

# Biological target: AgHse1
# Test: as above
# In short: as §1
row,Binder,SPOT peptide array binding signal intensity
1,B1,3.5
2,B2,0.5

# Biological target: AgLsb1
# Test: as above
# In short: as §1
row,Binder,SPOT peptide array binding signal intensity
1,B1,20.5
2,B2,18

# Biological target: AgLsb4
# Test: as above
# In short: as §1
row,Binder,SPOT peptide array binding signal intensity
1,B1,7880
2,B2,3.5

# Biological target: AgMyo5
# Test: as above
# In short: as §1
row,Binder,SPOT peptide array binding signal intensity
1,B1,0.5
2,B2,≤ 0

# Biological target: AgNbp2
# Test: as above
# In short: as §1
row,Binder,SPOT peptide array binding signal intensity
1,B1,≤ 0
2,B2,≤ 0

# Biological target: AgRvs167
# Test: as above
# In short: as §1
row,Binder,SPOT peptide array binding signal intensity
1,B1,61
2,B2,0.333

# Biological target: AgSho1
# Test: as above
# In short: as §1
row,Binder,SPOT peptide array binding signal intensity
1,B1,8
2,B2,5670

# Biological target: AgSla1-D1-D2
# Test: as above
# In short: as §1
row,Binder,SPOT peptide array binding signal intensity
1,B1,4.5
2,B2,≤ 0

# Biological target: AgSla1-D3
# Test: as above
# In short: as §1
row,Binder,SPOT peptide array binding signal intensity
1,B1,≤ 0
2,B2,≤ 0

# Biological target: CaAbp1-D1
# Test: as above
# In short: as §1
row,Binder,SPOT peptide array binding signal intensity
1,B1,8.5
2,B2,≤ 0

# Biological target: CaAbp1-D2
# Test: as above
# In short: as §1
row,Binder,SPOT peptide array binding signal intensity
1,B1,≤ 0
2,B2,≤ 0

# Biological target: CaBbc1
# Test: as above
# In short: as §1
row,Binder,SPOT peptide array binding signal intensity
1,B1,50.5
2,B2,≤ 0

# Biological target: CaBem1-D1
# Test: as above
# In short: as §1
row,Binder,SPOT peptide array binding signal intensity
1,B1,≤ 0
2,B2,1.5

# Biological target: CaBzz1-D1
# Test: as above
# In short: as §1
row,Binder,SPOT peptide array binding signal intensity
1,B1,≤ 0
2,B2,≤ 0

# Biological target: CaBzz1-D2
# Test: as above
# In short: as §1
row,Binder,SPOT peptide array binding signal intensity
1,B1,≤ 0
2,B2,1.53e-05

# Biological target: CaCyk3
# Test: as above
# In short: as §1
row,Binder,SPOT peptide array binding signal intensity
1,B1,≤ 0
2,B2,≤ 0

# Biological target: CaFus1
# Test: as above
# In short: as §1
row,Binder,SPOT peptide array binding signal intensity
1,B1,9.5
2,B2,125

# Biological target: CaHof1
# Test: as above
# In short: as §1
row,Binder,SPOT peptide array binding signal intensity
1,B1,8.5
2,B2,3

# Biological target: CaHse1
# Test: as above
# In short: as §1
row,Binder,SPOT peptide array binding signal intensity
1,B1,13
2,B2,30

# Biological target: CaLsb1
# Test: as above
# In short: as §1
row,Binder,SPOT peptide array binding signal intensity
1,B1,10.8
2,B2,0.5

# Biological target: CaLsb4
# Test: as above
# In short: as §1
row,Binder,SPOT peptide array binding signal intensity
1,B1,5520
2,B2,≤ 0

# Biological target: CaMyo5
# Test: as above
# In short: as §1
row,Binder,SPOT peptide array binding signal intensity
1,B1,1.75
2,B2,0.5

# Biological target: CaNbp2
# Test: as above
# In short: as §1
row,Binder,SPOT peptide array binding signal intensity
1,B2,≤ 0

# Biological target: CaRvs167
# Test: as above
# In short: as §1
row,Binder,SPOT peptide array binding signal intensity
1,B2,2.67

# Biological target: CaRvs167-3
# Test: as above
# In short: as §1
row,Binder,SPOT peptide array binding signal intensity
1,B2,1

# Biological target: CaSho1
# Test: as above
# In short: as §1
row,Binder,SPOT peptide array binding signal intensity
1,B2,4810

# Biological target: CaSla1-D1-D2
# Test: as above
# In short: as §1
row,Binder,SPOT peptide array binding signal intensity
1,B2,≤ 0

# Biological target: CaSla1-D3
# Test: as above
# In short: as §1
row,Binder,SPOT peptide array binding signal intensity
1,B2,0.5

# Biological target: ScAbp1
# Test: as above
# In short: as §1
row,Binder,SPOT peptide array binding signal intensity
1,B2,≤ 0

# Biological target: ScBbc1
# Test: as above
# In short: as §1
row,Binder,SPOT peptide array binding signal intensity
1,B2,1

# Biological target: ScBem1-D1
# Test: as above
# In short: as §1
row,Binder,SPOT peptide array binding signal intensity
1,B2,≤ 0

# Biological target: ScBzz1-D1
# Test: as above
# In short: as §1
row,Binder,SPOT peptide array binding signal intensity
1,B2,≤ 0

# Biological target: ScBzz1-D2
# Test: as above
# In short: as §1
row,Binder,SPOT peptide array binding signal intensity
1,B2,2

# Biological target: ScCyk3
# Test: as above
# In short: as §1
row,Binder,SPOT peptide array binding signal intensity
1,B2,5

# Biological target: ScFus1
# Test: as above
# In short: as §1
row,Binder,SPOT peptide array binding signal intensity
1,B2,2

# Biological target: ScHof1
# Test: as above
# In short: as §1
row,Binder,SPOT peptide array binding signal intensity
1,B2,66

# Biological target: ScHse1
# Test: as above
# In short: as §1
row,Binder,SPOT peptide array binding signal intensity
1,B2,≤ 0

# Biological target: ScLsb1
# Test: as above
# In short: as §1
row,Binder,SPOT peptide array binding signal intensity
1,B2,≤ 0

# Biological target: ScLsb2
# Test: as above
# In short: as §1
row,Binder,SPOT peptide array binding signal intensity
1,B2,≤ 0

# Biological target: ScLsb3
# Test: as above
# In short: as §1
row,Binder,SPOT peptide array binding signal intensity
1,B2,≤ 0

# Biological target: ScLsb4
# Test: as above
# In short: as §1
row,Binder,SPOT peptide array binding signal intensity
1,B2,0.5

# Biological target: ScMyo3
# Test: as above
# In short: as §1
row,Binder,SPOT peptide array binding signal intensity
1,B2,≤ 0

# Biological target: ScMyo5
# Test: as above
# In short: as §1
row,Binder,SPOT peptide array binding signal intensity
1,B2,≤ 0

# Biological target: ScNbp2
# Test: as above
# In short: as §1
row,Binder,SPOT peptide array binding signal intensity
1,B2,≤ 0

# Biological target: ScPex13
# Test: as above
# In short: as §1
row,Binder,SPOT peptide array binding signal intensity
1,B2,86.8

# Biological target: ScRvs167
# Test: as above
# In short: as §1
row,Binder,SPOT peptide array binding signal intensity
1,B2,3.5

# Biological target: ScSho1
# Test: as above
# In short: as §1
row,Binder,SPOT peptide array binding signal intensity
1,B2,7050

# Biological target: ScSla1-D1-D2
# Test: as above
# In short: as §1
row,Binder,SPOT peptide array binding signal intensity
1,B2,≤ 0

# Biological target: ScSla1-D3
# Test: as above
# In short: as §1
row,Binder,SPOT peptide array binding signal intensity
1,B2,≤ 0

# Biological target: SpAbp1-D1
# Test: as above
# In short: as §1
row,Binder,SPOT peptide array binding signal intensity
1,B2,≤ 0

# Biological target: SpBbc1
# Test: as above
# In short: as §1
row,Binder,SPOT peptide array binding signal intensity
1,B2,≤ 0

# Biological target: SpBzz1-D1
# Test: as above
# In short: as §1
row,Binder,SPOT peptide array binding signal intensity
1,B2,61

# Biological target: SpBzz1-D2
# Test: as above
# In short: as §1
row,Binder,SPOT peptide array binding signal intensity
1,B2,≤ 0

# Biological target: SpCyk3
# Test: as above
# In short: as §1
row,Binder,SPOT peptide array binding signal intensity
1,B2,3.5

# Biological target: SpHof1
# Test: as above
# In short: as §1
row,Binder,SPOT peptide array binding signal intensity
1,B2,1190

# Biological target: SpHof1-2
# Test: as above
# In short: as §1
row,Binder,SPOT peptide array binding signal intensity
1,B2,1870

# Biological target: SpHof1-3
# Test: as above
# In short: as §1
row,Binder,SPOT peptide array binding signal intensity
1,B2,3060

# Biological target: SpHse1
# Test: as above
# In short: as §1
row,Binder,SPOT peptide array binding signal intensity
1,B2,29.2

# Biological target: SpLsb1
# Test: as above
# In short: as §1
row,Binder,SPOT peptide array binding signal intensity
1,B2,≤ 0

# Biological target: SpLsb4
# Test: as above
# In short: as §1
row,Binder,SPOT peptide array binding signal intensity
1,B2,7

# Biological target: SpMyo1
# Test: as above
# In short: as §1
row,Binder,SPOT peptide array binding signal intensity
1,B2,32.5

# Biological target: SpNbp2
# Test: as above
# In short: as §1
row,Binder,SPOT peptide array binding signal intensity
1,B2,≤ 0

# Biological target: SpPex13
# Test: as above
# In short: as §1
row,Binder,SPOT peptide array binding signal intensity
1,B2,1

# Biological target: SpRvs167
# Test: as above
# In short: as §1
row,Binder,SPOT peptide array binding signal intensity
1,B2,38.7

# Biological target: SpSla1-D1-D2
# Test: as above
# In short: as §1
row,Binder,SPOT peptide array binding signal intensity
1,B2,9

# Biological target: SpSla1-D3
# Test: as above
# In short: as §1
row,Binder,SPOT peptide array binding signal intensity
1,B2,0.5
